An excerpt weighted towards active compounds, which were near 5.6% of everything screened.
CtBP-E1A inh – blocks the CtBP interaction with E1A; activity change, % (no concentration beside the values); actives 0.49% (n = 340,000); AlphaScreen GST-E1A/His-CtBP binding, 1536-well; stronger effect = lower value; in the data active = activity change below about -65%; inconclusive = mostly about -30% to -63%
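AlphaScreen with 125 nM GST-E1A and 125 nM His-CtBP (5X stocks) in Tris pH 8.0, 300 mM NaCl, BSA, Tween 20, TCEP. Compounds preincubated 2 h at 37 deg C, then glutathione donor/nickel acceptor beads added for 1 h at 37 deg C in dark.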
VP16 counter – Gal4-VP16 reporter inhibition counter-screen; Drosophila S2 Gal4-VP16 UAS-luciferase, luminescence, 20 h; Potency, µM (doses to about 53.6 µM), inactives show at the top dose activity, negative = inhibition, actives largely listed as inhibitors; actives 3.5% (n = 310,000); AID 2546;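 note: Gal4-VP16 expression switched on by copper sulfate through the metallothionein promoter; potency is the fitted concentration of half-maximal effect; nearly all actives have a fitted effect of over 50% in size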
PKM2 activator – increases activity of human pyruvate kinase M2; Potency, µM (series often up to 57.5 µM), for the others: at the highest dose activation, usual class: activators; purified PKM2, Kinase-Glo ATP luminescence, activation; response scale: 0% is enzyme alone, no compound; actives 0.34% (n = 260,000); note: potency is the fitted concentration of half-maximal effect; nearly all actives have a fitted effect of over 55% in size
Target sequence (P14618 whole entry, looked up): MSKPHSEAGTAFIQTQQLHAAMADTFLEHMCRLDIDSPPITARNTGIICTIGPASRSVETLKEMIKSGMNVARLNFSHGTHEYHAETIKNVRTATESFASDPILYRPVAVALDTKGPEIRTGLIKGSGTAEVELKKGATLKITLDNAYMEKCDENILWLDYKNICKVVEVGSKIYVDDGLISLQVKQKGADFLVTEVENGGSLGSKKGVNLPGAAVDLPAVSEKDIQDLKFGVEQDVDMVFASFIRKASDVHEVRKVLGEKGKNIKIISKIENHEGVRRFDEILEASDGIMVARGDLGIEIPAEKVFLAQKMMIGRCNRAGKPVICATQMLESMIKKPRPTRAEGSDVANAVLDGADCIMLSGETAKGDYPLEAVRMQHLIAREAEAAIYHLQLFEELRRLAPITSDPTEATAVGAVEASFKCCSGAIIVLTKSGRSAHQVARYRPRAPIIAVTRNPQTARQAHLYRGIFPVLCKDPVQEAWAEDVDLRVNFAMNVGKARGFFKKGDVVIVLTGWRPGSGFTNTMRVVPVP
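hPK-M2, >95% pure; 0.1 mM ADP / 0.5 mM PEP final; imidazole pH7.2 buffer w/ 7 mM MgCl2, 50 mM KCl; 1 h RT; Kinase-Glo lum. Intermediate enzyme activity for dual inhibitor/activator qHTS.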
RORgamma inh – ROR gamma (mouse) transcription inhibition; P51450; Drosophila S2 Gal4-RORgamma UAS-luciferase reporter, 20 h; Potency, µM (highest dose often 53.6 µM), inactives show at the top dose activity change, negative = inhibition, hits mostly inhibitors; actives 5.4% (n = 310,000); note: potency is the fitted concentration of half-maximal effect; nearly all actives have a fitted effect of over 60% in size
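Stably transfected Drosophila Schneider cells are the test system, with ROR gamma fused to Gal4 and luciferase under UAS control; luminescence is read after 20 hr of 700 uM copper sulfate induction at ambient temperature.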
Six1-Eya2 blk – blocks human Six1 binding to Eya2; Q15475+O00167; AlphaScreen GST-Six1/His-Eya2 binding, biochemical; stronger effect = lower value; activity change, % (concentration not given with the values); actives 0.56% (n = 360,000); AID 651725; in the data active = activity change below about -65%; inconclusive = mostly about -30% to -63%
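AlphaScreen with GST-Six1 and His-Eya2 (5X mix: 250 nM and 500 nM), glutathione donor and nickel acceptor beads; buffer 50 mM Tris pH 8.0, 300 mM NaCl, 1 mM TCEP; 1 h at 37 C in the dark.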
An asterisk follows results filed as active; u = inconclusive; x = no result given; [ ] = dose if it differs, or a comment. Unless noted, calls come from the whole dose curve; as a rule, active = well fitted curve in the direction sought with a large enough effect; inconclusive = small, poorly fitted or top-dose-only effect, or another doubt; inactive = no such curve, though single readings can be large; an effect the other way counts as inactive or inconclusive. % is set by controls: 0 for no effect and ±100 for the full control effect.

SMILES	CtBP-E1A inh	VP16 counter	PKM2 activator	RORgamma inh	Six1-Eya2 blk
COc1cccc(/C=N/NC(=S)NCCc2ccccc2)c1	-18	u	0%	16µM*	-5
Cc1cccc(OCCOC(=O)CN2C(=O)NC3(CCCC3)C2=O)c1	-2	x	x	x	4
Cc1ccc(NC(=S)NC2CCSc3ccccc32)cc1 (stereo not drawn)	-19	5.6µM*	0%	-102%	-24
CCOC(=O)c1ccc(CNC(=O)c2cc(C(C)(C)C)oc2C)o1	-10	u	14%	6.3µM*	-7
COc1ccc(NC(=O)COC(=O)C(CC(C)C)N2C(=O)C3CC=CCC3C2=O)cc1Cl (stereo not drawn)	1	22µM*	1%	-3%	9
COc1cccc(/C=C/C(=O)OCC(=O)Nc2cccc(S(=O)(=O)NC3=NCCCCC3)c2)c1	-76*	x	x	x	-17
CCn1c(=O)c2c(nc(SCC(=O)Nc3ccccc3)n2C)n(C)c1=O	20	-3%	14%	-7%	-3
CC(C)c1ccc(-c2nnn(CCC(=O)O)n2)cc1	-22	u	-2%	0.4µM*	4
COC(=O)[C@@H]1C[C@H]1[C@@H](NC(=O)Oc1ccc(F)cc1)c1ccccc1	x	-5%	-4%	29%	x
CCN(C(C)=O)c1cnc(C=NNC(N)=S)c2ccccc12	u	x	x	x	-90*
CS(=O)(=O)Nc1nc2n(n1)C(c1ccc(F)cc1)CC(c1ccccc1)N2 (stereo not drawn)	-2	-7%	-2%	-10%	4
COc1cccc(CN(CCC(C)C)S(=O)(=O)c2cc(Br)ccc2Br)c1	18	x	x	x	23
N#C/C(=C(/O)CN1CCCC1)c1nc(-c2ccccc2)cs1	-4	16%	-4%	1%	-6
O=c1cc(-c2ccccc2Cl)oc2c(NS(=O)(=O)c3cc(Cl)cc(Cl)c3O)ccc(O)c12	-1	5µM*	-1%	u	-10
CCCCn1nc(C(=O)N2CCN(S(=O)(=O)c3ccccc3)CC2)c2ccccc2c1=O	-5	x	x	x	2
Cc1ccc(NC(=S)NNc2ncc(C(F)(F)F)cc2Cl)c(C)c1	3	u	0%	10µM*	-1
Cc1cc(C)nc(NC(=S)NC(=O)c2ccccc2F)n1	-1	x	x	x	-1
CC1CCc2cc(F)ccc2N1S(=O)(=O)c1ccc(F)cc1 (stereo not drawn)	10	1%	0%[11.5 µM]	10µM*	8
O=c1[nH]cnc2scc(-c3ccc(Br)cc3)c12	-10	2%	-1%	-7%	-1
COc1cccc(/C=N/n2c(C)nc3ccccc3c2=O)c1O	u	16µM*	0%	3.2µM*	-20
Cc1nn(CCc2n[nH]c(=S)n2-c2ccc(F)c(Cl)c2)c(C)c1[N+](=O)[O-]	-1	u	17%	7.1µM*	1
Cc1cnn(CCC(=O)NNC(=S)Nc2ccc(F)cc2)c1	10	2.8µM*	5%	0.45µM*	2
Cc1nnsc1C(=O)NC1CCCc2c1cnn2-c1ccccc1F (stereo not drawn)	-2	10µM*	0%	17%	7
Cc1cccc(/C(N)=N/OC(=O)c2cccnc2)c1	8	u	-9%	8.9µM*	6
Cc1ccc(-c2nn(-c3ccccc3)cc2CSC(=N)N)cc1	16	u	-5%	u	29
SMILES	CtBP-E1A inh	VP16 counter	PKM2 activator	RORgamma inh	Six1-Eya2 blk
CC(=O)NCCC(=O)Nc1nc(-c2ccccc2Cl)cs1	1	10%	-22%	39%	1
Cc1ccc(C)c(NC(=O)CCc2ccc(C)o2)c1	x	-5%	-5%[11.5 µM]	-5%	3
CC(C)NC(=O)c1ccc2c(=O)n(C3CCCC3)c(=S)[nH]c2c1	2	u	14%	0.1µM*	2
CC1CCN(c2ccccc2NC(=S)NC(=O)c2cccs2)CC1	-22	6.3µM*	2%	2.2µM*	-29
CCc1[nH]nc2c1C(c1ccc(Br)s1)C(C#N)=C(N)O2 (stereo not drawn)	2	u	-2%	11µM*	0
COC(=O)/C(=C1/Oc2ccc(C)cc2S1)C(F)(F)F	x	u	-3%	23%	7
O=C1C(NS(=O)(=O)c2ccc(Br)cc2)=C(N2CCCCC2)C(=O)c2ccccc21	x	u	x	-44%	u
CCOc1cc([N+](=O)[O-])cc(/C=N/NC(=O)c2c(-c3ccccc3)noc2C)c1O	-92*	0.63µM*	-1%	0.63µM*	-91*
O=Cc1ccc(B(O)O)cc1	x	4%	-1%	-14%	x
CCN(CC)CCC(c1cc(OC)c(OC)c(OC)c1)c1c(OC)cc(OC)c2c1OC(=O)CC2c1ccc(N(C)C)cc1 (stereo not drawn)	x	-3%	x	31%	x
COc1cc(C(=O)Nc2ccc(S(=O)(=O)N3CCOCC3)cc2)c([N+](=O)[O-])cc1OC	6	-4%	1%	33%	-5
Cc1cc(C)c(C)c(S(=O)(=O)N2CCN(CC(=O)Nc3sccc3C#N)CC2)c1C	9	3%	-5%	-10%	-12
CC(C)(C)c1ccccc1OCCCCCn1ccnc1	-11	u	-2%	18µM*	-15
O=[N+]([O-])c1ccccc1OCCCn1cnc2ccccc21	6	1%	18µM*	-27%	-5
Cc1cccc(C(=O)OCC(=O)N2CC(=O)Nc3ccccc32)c1C	-18	x	x	x	18
C/C(CC(=O)Nc1ccc(Cl)cc1Cl)=N\NC(N)=S	-2	-7%	5%	21%	2
CCOc1ccc(NC(=S)Nc2ccc(OCc3ccccc3)cc2)cc1	4	22µM*	-17%	u	10
NNc1nc(-c2ccccc2)cc(-c2ccc(Br)cc2)n1	-6	u	0%	18µM*	2
Cc1ccc(C(=O)OCn2ncc(Cl)c(Cl)c2=O)cc1	10	-12%	u	25%	-11
C=CCN(c1ccccc1)S(=O)(=O)c1cccc(C(=O)Nc2nc3ccccc3[nH]2)c1	-11	4.5µM*	2%	2.8µM*	-11
C(=N\N(c1ccccc1)c1ccccc1)/c1ccc2c(c1)OCO2	0	-1%	1%	36%	3
Cn1c(O)c(N=NC(N)=S)c2ccccc21	x	3.2µM*	x	1.1µM*	x
CC1=NN(C(=O)Cc2ccc([N+](=O)[O-])cc2)C(O)(c2cccnc2)C1 (stereo not drawn)	-5	-6%[0.365 µM]	-6%	14µM*	2
Cc1ccc(CSc2[nH]c(=O)ncc2C)cc1	x	-10%	2%[0.46 µM]	5%	1
CC(C(=O)O)c1ccc(N2Cc3ccccc3C2=O)cc1 (stereo not drawn)	0	4µM*	x	1.8µM*	3
O=C(/C=C/Sc1ccccc1)c1ccccc1	5	u	-5%	u	-10
COc1ccc2[nH]c3c(c2c1)CCNC3(C)CCc1ccc(Cl)nc1 (stereo not drawn)	x	0%	x	-14%	-13
COc1cccc(C2=Nn3c(nnc3-c3ccccc3C)SC2)c1	x	16µM*	x	u	x
O=C1c2ccccc2C(=O)c2c1cccc2-n1nnc2ccccc21	-6	-10%	1%	-9%	-13

Assay outcomes as filed in PubChem BioAssay.
